# Screening results as filed in PubChem BioAssay.
# Pf apPOL block: Pf-apPOL inhibitors, biochemical, fluorescence. Recombinant Pf-apPOL, molecular beacon fluorescence, 1.5 h. Plasmodium falciparum apicoplast DNA polymerase (apPOL). inhibition, % at 10 µM. actives 0.25% (n = 210,000)
# mHTT-CaM PPI inh: mutant huntingtin-calmodulin interaction inhibitors – biochemical, AlphaScreen, primary screen | AlphaScreen His-mHTT/GST-CaM binding, luminescence | actives 3.6% (n = 190,000) | inhibition, % at 15 µM | P42858 | AID 1671202, 2021
# Hits are given with their value; n = inactive; x = not tested or not shown. A selection: hits, their analogues and other compounds. The true share with any hit is near 3.6%. Rule as the data show it: active = inhibition above about 50%; inactive = the rest.
SMILES,Pf apPOL block,mHTT-CaM PPI inh
O=C(Cc1nc(-c2ccccn2)n[nH]1)Nc1cccc(Cl)c1,n,99
O=C1C=CC(=NOC(=O)c2ccc([N+](=O)[O-])cc2)C=C1,n,n
CC(C)n1cc(C2=CCN(S(=O)(=O)c3cccc(C#N)c3)CC2)c2cccnc21,n,n
Cc1ccc(-c2ccc(N3CCN(S(C)(=O)=O)CC3)nn2)cc1C,n,n
CCCOc1ccc(C=CC(=O)O)cc1,n,n
Cc1ccnc(Nc2nc(CC(=O)Nc3ccc4c(c3)OCCO4)cs2)c1,n,n
COc1cccc(/C=C2\C(=O)Nc3ccc(Br)cc32)c1OC,n,89
c1ccc(-c2csc(NCc3ccco3)n2)nc1,n,98.6
Cn1cc2c3c(cccc31)CN(C(=O)Nc1ccccc1C(F)(F)F)CC2,n,n
CCOc1ccc(N(C(C)C(=O)NCc2ccc(Cl)cc2)S(C)(=O)=O)cc1 (centres undefined),n,n
COc1cccc(C2=NC(C(C)C)NC(c3cc(Cl)ccc3O)C2)c1 (centres undefined),n,52
COc1ccc(CCC(=O)NC2CC(O)C(CO)C2)cc1 (centres undefined),n,n
COc1cccc(NC(=O)N2CCN(c3ccc(Nc4cc(C)ccn4)nn3)CC2)c1,n,99
N#Cc1ccccc1NC(=O)c1ccc(N2C(=O)c3ccccc3C2=O)cc1,n,n
Cc1cc2c3c(c1)C(C)CC(C)(C)N3C(=O)C2=O (centres undefined),n,n
O=c1c(NCCN2CCCC2)nc2ccncc2n1Cc1ccccc1,n,n
Cc1ccc(-c2csc3c(=O)n(Cc4cccnc4)cnc23)cc1,n,n
N#CCC[C@H]1CC[C@]2(CCCN(Cc3ccccc3)C2)O1,n,n
CCN1CCCCC1CNC(=O)Cn1ccc2ccccc2c1=O (centres undefined),n,n
COc1ccc(-c2ccc(CN3C(C(C)C)C(=O)N(Cc4cn(CCC5OCCO5)nn4)CCS3(=O)=O)cc2)cc1OC (centres undefined),n,n
COc1ccc(NC(=O)N2CCCC2c2nc(-c3cccc(F)c3)no2)cc1 (centres undefined),n,n
O=C(NCCN1CCOCC1)C12CC3CC(CC(C3)C1)C2,n,n
COc1cc(-c2nc3ccccn3c2N=Cc2cn[nH]c2-c2ccccc2)ccc1O,n,n
CCOc1ccc(C2NC(=O)c3c(sc4c3CCN(C)C4)N2)c(O)c1 (centres undefined),n,n
O[C@H]1CN(CC2CCCCC2)[C@@H](c2ccccc2)C[C@@H]1n1cc(C2CC2)nn1,n,70
SMILES,Pf apPOL block,mHTT-CaM PPI inh
Cc1cccc(CNC(=O)c2nn(C)c3c2CN(C(=O)c2cccs2)CC3)c1,n,n
Cc1ccc2nc(-c3cccc(N=Cc4cc([N+](=O)[O-])ccc4O)c3)oc2c1,n,n
CC(C)(C)SCCNC(=O)C(C)(C)C,n,x
CC(C)CC(C(=O)Nc1cccc(Cl)c1)N1C(=O)c2ccccc2C1=O (centres undefined),n,63
COc1ccc(NC(=O)c2ccnc(N3CCNC(c4ccccc4)C3)c2)cc1OC (centres undefined),n,n
CC(=O)CC1(O)C(=O)N(CCC(C)C)c2c(C)cccc21 (centres undefined),n,n
Cc1cc(O)c(C(=O)COc2ccccc2)c(O)c1,n,n
CCOc1nc(N)nc(NC)n1,n,x
COc1ccc(NC(=O)c2cc3cccc(OC)c3oc2=O)c(OC)c1,100.2,n
Cc1ccnc(Nc2nc(-c3sc(N)nc3C)cs2)c1,n,66
O=C(c1cc2ccccc2[nH]1)N1CCC2(C1)NC(=O)N(Cc1ccc(F)cc1)C2=O (centres undefined),n,n
O=S(=O)(Nc1nccs1)c1ccc(N=Cc2cc(Cl)cc(Cl)c2O)cc1,n,n
Cn1cnc([N+](=O)[O-])c1Sc1nc2ccccc2[nH]1,n,n
O=C1C(=O)N(Cc2ccc(Br)cc2)c2ccccc21,n,70.0
Cc1cc(C2(c3ccc(O)c(C)c3)C(=O)N(Cc3ccccc3)c3ccccc32)ccc1O,n,95
Oc1c(C(Nc2cccc(C(F)(F)F)c2)c2ccccn2)ccc2cccnc12 (centres undefined),n,99
O=C(Cc1c([N+](=O)[O-])cc([N+](=O)[O-])cc1S(=O)Cc1ccccc1)Nc1ccccc1 (centres undefined),n,84.0
O=C1OCCN1C(=O)[C@H]1[C@H](c2ccc(F)cc2)C(c2ccc(F)cc2)=NN1c1ccc(Br)cc1,n,54.1
CCOc1cccc(CNc2ccc(F)c(Cl)c2)c1O,n,63
O=C(c1ccc(OCC2CCCN(C(=O)C3CCCCC3)C2)cc1)N1CCCCC1 (centres undefined),n,n
COc1ccc2c(c1)CN(c1ccc(C)cc1C)CO2,n,n
Cc1cccc(NC(=O)CSC2=NN3CCCC(=O)N=C3S2)c1,n,n
COc1cc(Cl)cc(/C=C2\C(=O)Nc3ccc(Br)cc32)c1OC,n,57
CCCCC1CCC(C(=O)Nc2c3c(nn2-c2ccc(F)cc2)CS(=O)C3)CC1 (centres undefined),n,n
Cc1ccc([C@H]2C[C@H](O)[C@@H](n3cc(C4CC4)nn3)CN2CC2CCCCC2)cc1,n,86
C=CCSc1nnc2c(n1)OC(/C=C/c1ccco1)Nc1ccccc1-2 (centres undefined),n,n
COc1ccc(-c2cn3c(C(=O)NCc4cccs4)csc3n2)cc1,n,n
